The results in this text go back to PubChem BioAssay AID2384 (Southern Research Specialized Biocontainment Screening …, 2010).

For orientation: inhibition means the change of the read-out against control, counted positive when it falls.

SMILES strings stand for the structures. About 1,100 (48%) of roughly 2,300 compounds were called active. The set was probably picked from earlier hits. Some of the results follow. Measured potencies and affinities stand elsewhere. A number with no mark means an inactive call. No rule for the calls is given here.

The test is described as follows: S. typhi counter-screen signal inhibition – fluorescence, 4 h, counter-screen for PhoP regulon inhibitor project, dose response (AID 2384). The settings on record: S. typhi GFP reporter counter-screen; series mostly up to 150 µM; inhibition: at the top concentration. (In general: The purpose of a counterscreen is to sort out artefacts and off-target activity.)
Take `O=C(Cn1nc(Cc2ccncc2)c2ccccc2c1=O)Nc1cccnc1Cl`: the “inhibition” value is 2.79%.

In the case of `CCCN(C(=O)CSc1nc2ccccc2n1CC)C1CCS(=O)(=O)C1` (stereo unspecified), the “inhibition” value was 28.5%.

Turning to `O=C(Nc1ccc2c(c1)OCCO2)C1CCCN1C(=O)Nc1ccc(F)cc1` (stereo unspecified), the “inhibition” value was -2.19%.

With `Clc1ccc(Cn2cccc2C2=NCCO2)cc1`, the “inhibition” value is -22.6%.

With `c1cnc2nc(-c3ccc4c(c3)OCO4)cn2c1`, the “inhibition” value is -13.7%.

`COc1ccc(-c2nnc(SC(C)C(=O)Nc3nccs3)n2Cc2ccccc2)cc1OC` (stereo unspecified): the “inhibition” value was -3.63%.

With `CN(C)C(=O)CSc1nnc(Cc2ccc([N+](=O)[O-])cc2)o1`, the “inhibition” value was -7.9%.

As to `COc1ccc(N(CC(=O)N2c3ccccc3CC2C)S(=O)(=O)c2c(C)noc2C)cc1` (stereo unspecified), the “inhibition” value was -2.81%.

Regarding `Cc1oc(/N=C/c2ccc(O)cc2O)c(C#N)c1C`, the “inhibition” value is -15.2%.

`Cc1ccc(/C=N/NC(=O)Cc2cccn2C)cc1`: the “inhibition” value was 6.57%.

On to `O=C(N/N=C/c1ccc(O)cc1O)C(=O)N/N=C/c1ccc(O)cc1O`, for which the “inhibition” value is -70.2%.

For `Cc1cc(Cl)ccc1OCC(=O)N/N=C/c1ccncc1`, the “inhibition” value was 26%.

On to `CCOC(=O)c1[nH]c2ccc(Cl)cc2c1NC(=O)c1nonc1C`, for which the “inhibition” value is -11.4%.

Regarding `O=C(N/N=C/c1ccc(N2CCOCC2)cc1)c1ccc(O)cc1`, the “inhibition” value is 20.5%.

Take `CN(CC(=O)Nc1ccc(F)c(F)c1F)c1cnccn1`: the “inhibition” value was 30.9%.

For `C[C@@H](NC(=O)[C@@H]1Cc2ccccc2CN1)C(=O)NCC1CCCO1` (stereo partly specified), the “inhibition” value was -13%.

Turning to `CCCOc1ccc(C2C(C(=O)c3ccc(C)o3)=C(O)C(=O)N2CCCn2ccnc2)cc1` (stereo unspecified), the “inhibition” value was 2.87%.

On to `C=CCNc1nc(-c2ccccc2)nc(-n2ccnc2)n1`, for which the “inhibition” value is -14.9%.

In the case of `c1ccc2c(c1)CCN(c1nc3ccccc3n3cnnc13)C2`, the “inhibition” value was -15.8%.

For the molecule `CC1(NC(=O)NCCCCCCNC(=O)NC2(C)CCS(=O)(=O)C2)CCS(=O)(=O)C1` (stereo unspecified), the “inhibition” value is -10.2%.

Consider `O=c1c2ccccc2[nH]c2ccc(F)cc12`, for which the “inhibition” value was 4.1%.

On to `O=c1[nH]n(-c2ccccc2)c(=O)c2ccccc12`, for which the “inhibition” value was 3.81%.

As for `COc1ccc(N=Cc2c(O)n(CC3CCCO3)c(=O)[nH]c2=O)cc1` (stereo unspecified), the “inhibition” value was 9.18%.

For the molecule `Cc1cccc(N2CCN(C(=O)C3CCN(c4nnc(-n5cccc5)s4)CC3)CC2C)c1` (stereo unspecified), the “inhibition” value was -25.6%.

`Cc1nn(C)c(C)c1NC(=O)c1ccc(S(=O)(=O)N(C)C)cc1`: the “inhibition” value was 4.22%.

Regarding `Cc1cc(-c2nc3ccccc3o2)c2ccccc2n1`, the “inhibition” value was 0.36%.

`COc1ccccc1Nc1cc(C(=O)NCc2cccnc2)c2ccccc2n1`: the “inhibition” value is -19.1%.

Take `CC(C)(C)Nc1c2ccccc2nc2ccccc12`: the “inhibition” value is 32.2%.

As to `CC(=O)c1sc2nc(=O)c(C)nn2c1C`, the “inhibition” value is -20.6%.

Consider `CCOC(=O)C(CC)Sc1ccc2nnc(-c3cccnc3)n2n1` (stereo unspecified), for which the “inhibition” value was -8.08%.

`COC(=O)c1cc2oc(C)cc2n1CC(=O)Nc1ccc(C)c(C)c1`: the “inhibition” value was -13.2%.

Regarding `CCn1c(-c2cccc(Br)c2)n[nH]c1=S`, the “inhibition” value was 12.4%.

`CCCNC(=O)C1CCN(c2ccc(S(=O)(=O)N3CCOCC3)cc2Cl)CC1`: the “inhibition” value was -33.2%.

Turning to `Cc1onc(-c2ccccc2Cl)c1C(=O)NNC(=O)C1CCN(Cc2ccccc2)CC1`, the “inhibition” value is -18.2%.

As to `COC(=O)CNC(=O)c1ccc(=O)oc1`, the “inhibition” value is -10%.

On to `COc1ccc(Cl)cc1N(C)C(=O)CCNC(=O)Cn1cnc2ccccc2c1=O`, for which the “inhibition” value is 11%.

Take `O=C(NCC1CC1)Nc1cccs1`: the “inhibition” value is 9.59%.

Regarding `Oc1ccc(-c2nc3ncccn3c2Nc2ccc3c(c2)OCCO3)cc1`, the “inhibition” value was 11.8%.

On to `COc1ccccc1NC(=O)Cn1cnc2c(nnn2-c2ccc(C)cc2)c1=O`, for which the “inhibition” value is 7.57%.

With `COc1ccccc1NC(=O)CN1CCN(c2ccccc2)CC1`, the “inhibition” value was -5.44%.

Take `COc1ccc2nc(NC(=O)Nc3ccccc3)sc2c1`: the “inhibition” value is -19.3%.

As for `CCN(CC)CCN(C(=O)c1cccc([N+](=O)[O-])c1)c1nc2ccc(OC)cc2s1`, the “inhibition” value is 39.5%.

In the case of `O=C(N/N=C/c1ccc(-c2ccc(Br)cc2)o1)c1ccc2c(c1)OCO2`, the “inhibition” value is -16.7%.

For the molecule `Cc1nc(C)c(-c2ccc(SCc3ccccc3C)nn2)s1`, the “inhibition” value was -5.23%.

Consider `CCCC(=NCc1ccccc1)C1=C(O)C(C(=O)OC)C(C)(C)CC1=O` (stereo unspecified), for which the “inhibition” value was 7.33%.

Consider `Cc1noc(C)c1CCC(=O)N1CCCC(CCC(=O)NCc2ccc(F)c(F)c2)C1` (stereo unspecified), for which the “inhibition” value was -3.73%.

Take `CC(C)CNC(CC(=O)O)c1ccccc1` (stereo unspecified): the “inhibition” value was 1.77%.

Regarding `CCc1c(C)n([O-])c2c([n+]1=O)CCCCC2`, the “inhibition” value is -29.8%.

`COCc1cc(=O)n2[nH]c(C)nc2n1`: the “inhibition” value is 15.9%.

For the molecule `O=C(CC1(O)C(=O)Nc2ccc(Br)cc21)c1ccc2c(c1)OCO2` (stereo unspecified), the “inhibition” value is -17.7%.

On to `O=C(CN1C2=NCCN2c2ccccc21)c1ccco1`, for which the “inhibition” value was 13%.

For `COc1ccc(NS(=O)(=O)c2cc(NC(=O)c3ccc(C)s3)ccc2N2CCOCC2)cc1`, the “inhibition” value was 11.5%.

As for `CCOc1ccc(-c2c[n+]3c(n2-c2ccccc2)CCCCC3)cc1`, the “inhibition” value is 5.49%.

On to `COc1ccc(C2C(C#N)=C(N)Oc3n[nH]c(C)c32)cc1CSc1ccccn1` (stereo unspecified), for which the “inhibition” value was 30.4%.

For `CC(C)c1ccc2oc(=O)cc(CN3CCN(c4ccc(F)cc4)CC3)c2c1`, the “inhibition” value is -10.1%.

In the case of `CCCCc1cc(=O)oc2cc(C)c(CN3CCCC3)c(O)c12`, the “inhibition” value was 4.75%.
